Screening data deposited in PubChem by NMMLSC.
Sampled rows, rich in hits. Any-hit rate of the full collection: about 1.2%.
RGS7-Gao: regulators of human RGS7-Galphao interaction. P09471. Multiplexed bead flow cytometry, RGS7-Galphao binding; actives lie on both sides. binding response (% of control), % at 10 µM. hit rate 0.35% among 220,000; in the data active means binding response below about 49% or above about 150%; inconclusive means no clear call, values can overlap the other calls; inactive means in between;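 further: fluorescent Galphao held in activated GDP-AlF4 state binding bead-coupled RGS7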
Target sequence (P09471 whole entry, looked up): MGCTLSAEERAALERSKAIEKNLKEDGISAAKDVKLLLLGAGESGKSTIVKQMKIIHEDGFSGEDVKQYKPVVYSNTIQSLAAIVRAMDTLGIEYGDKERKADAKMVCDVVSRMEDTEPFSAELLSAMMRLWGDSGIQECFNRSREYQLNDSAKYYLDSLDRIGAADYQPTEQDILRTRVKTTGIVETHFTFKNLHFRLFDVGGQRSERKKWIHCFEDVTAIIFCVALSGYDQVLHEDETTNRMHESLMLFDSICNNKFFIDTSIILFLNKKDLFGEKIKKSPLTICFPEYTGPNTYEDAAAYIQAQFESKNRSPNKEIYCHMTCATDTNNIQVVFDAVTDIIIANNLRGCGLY
RGS16-Gao: regulators of human RGS16-Galphao interaction; O15492+P09471; binding response (% of control), % at 10 µM; hit rate 0.38% among 220,000; bead-based flow cytometry RGS16-Galphao binding, fluorescence; actives lie on both sides;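 further: Galphao activated by GDP with aluminum fluoride before binding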
GSH bead fluor: GSH bead compound fluorescence profile; AID 1776; fluorescence (KMESF) at 10 µM; hit rate 0.25% among 190,000; GSH beads flow cytometry, compound fluorescence 488/530 nm; hits give high values; in the data active means fluorescence above about 89;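 further: glutathione beads carrying GST-tagged Bcl family fusion proteins plus one bare bead set; values are compound well signal with DMSO vehicle wells as background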
Avidin bead fluor: avidin bead compound fluorescence profile; AID 1775; fluorescence (KMESF) at 10 µM; hit rate 0.38% among 220,000; Avidin beads, compound fluorescence 488/530 nm, flow cytometry; hits give high values; in the data active means fluorescence above about 47
RGS8-Gao reg: human RGS8-Galphao interaction regulation | response (percent of control binding), % at 10 µM | multiplexed bead flow cytometry, RGS8-Galphao binding; actives lie on both sides | hit rate 0.34% among 220,000 | P09471; in the data active means response below about 60% or above about 140%; inactive means in between;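 further: Galphao activated as the GDP aluminium fluoride complex binding bead-coupled RGS8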
RGS4-Gao reg: human RGS4-Galphao interaction regulation | P09471 | Multiplexed bead flow cytometry, RGS4-Galphao binding; actives lie on both sides | binding response (% of control), % at 10 µM | hit rate 0.33% among 220,000 | AID 1415; in the data active means binding response below about 49% or above about 150%; inactive means in between;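 further: fluorescent Galphao activated with aluminum fluoride binding bead-coupled RGS4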
RGS4-Gao HTS: regulators of human RGS4-Galphao interaction. shares compounds with RGS16-Gao. multiplexed bead flow cytometry, RGS–Galpha-o binding. RGS4–Galpha-o binding response, % at 10 µM. hit rate 99% among 1,600. AID 1504;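 further: fluorescently labeled Galpha-o bound to GDP with aluminium fluoride binding biotinylated RGS beads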
Avidin counter: interferes with biotinylated probe binding to avidin beads; AID 1783; shares compounds with RGS16-Gao; 1,700 tested, under 10 active; inhibition, % at 10 µM; streptavidin beads, fluorescein-biotin binding, flow cytometry;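 active means inhibition above 50%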;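 further: median green fluorescence of gated singlet beads compared with DMSO control wells; 0% = DMSO wells and 100% = complete loss of bead fluorescence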
RGS8-Gao single: confirmation of regulators of human RGS8-Galphao interaction; shares compounds with RGS16-Gao; bead-based flow cytometry RGS8-Galphao binding, fluorescence; actives lie on both sides; binding response (% of control), % at 10 µM; hit rate 3% among 1,700; AID 1836; in the data active means binding response below about 72% or above about 130%; inactive means in between;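 further: Galphao activated as GDP AlF4 complex before binding bead RGS8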
RGS7-Gao single: RGS7-Galphao interaction regulation, single point confirmation | shares compounds with RGS16-Gao | bead-based flow cytometry RGS7-Galphao binding; actives lie on both sides | response (percent of control binding), % at 10 µM | hit rate 7.8% among 1,700 | AID 1837; in the data active means response below about 75% or above about 130%; inactive means in between;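 further: fluorescent Galphao activated with GDP and aluminum fluoride binding bead-coupled RGS7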
RGS16-Gao conf: RGS16-Galphao interaction regulation, single point confirmation; shares compounds with RGS16-Gao; bead-based flow cytometry, RGS16-Galphao binding; actives lie on both sides; response (% of control binding), % at 10 µM; hit rate 4% among 1,700; in the data active means response below about 74% or above about 130%; inactive means in between;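 further: Galphao activated as the GDP aluminium fluoride complex binding bead-coupled RGS16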
RGS4-Gao single: confirmation of regulators of human RGS4-Galphao interaction. shares compounds with RGS16-Gao. RGS4-Galphao binding, multiplexed bead flow cytometry; actives lie on both sides. binding response (% of control), % at 10 µM. hit rate 4% among 1,700; in the data active means binding response below about 74% or above about 130%; inactive means in between
RGS19-Gao conf: RGS19-Galphao interaction regulation, single point confirmation. shares compounds with RGS16-Gao. bead-based flow cytometry RGS19-Galphao binding; actives lie on both sides. response (percent of control binding), % at 10 µM. hit rate 5% among 1,700; in the data active means response below about 50% or above about 160%; inactive means in between;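 further: 100% = no compound control and 0% = blank background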
Target sequence (P09471 whole entry, looked up): as above
Target sequence (P49795 whole entry, looked up): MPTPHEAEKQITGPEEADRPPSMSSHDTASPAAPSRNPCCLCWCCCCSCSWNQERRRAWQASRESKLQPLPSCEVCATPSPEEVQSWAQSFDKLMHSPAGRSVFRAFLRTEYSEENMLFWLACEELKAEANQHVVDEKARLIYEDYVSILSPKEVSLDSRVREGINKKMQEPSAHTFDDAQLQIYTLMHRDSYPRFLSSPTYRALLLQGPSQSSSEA
Starred values were filed as active, the others as inactive; ? = inconclusive; / = no result given; + = active, no number; [ ] = dose if it differs, or a comment. Unless noted, how the calls were made is not given here.

SMILES	RGS7-Gao	RGS16-Gao	GSH bead fluor	Avidin bead fluor	RGS8-Gao reg	RGS4-Gao reg	RGS4-Gao HTS	Avidin counter	RGS8-Gao single	RGS7-Gao single	RGS16-Gao conf	RGS4-Gao single	RGS19-Gao conf
Cc1ccc(NC(=O)NC(=O)N(C(C)C)S(C)(=O)=O)nc1	98	239*[activator]	8	16	119	100	100*	/	/	/	/	/	/
CCc1c(C)sc(NC(=O)c2cccs2)c1C(=O)OC(C)C	100	99	28	11	101	100	/	/	/	/	/	/	/
CC(Sc1nc2ccccc2s1)C(=O)Nc1ccc2c(c1)OCO2 (stereo not drawn)	92	94	11	8	98	90	/	/	/	/	/	/	/
CC1CCC(NC(=O)CN(C)S(=O)(=O)c2cccc3cccnc23)CC1 (stereo not drawn)	?	19*	/	1	33*	26*	/	1	101	101	99	100	105
CCOC(=O)C1CCCN(C(=O)Cn2sc3nc(C)cc(C)c3c2=O)C1 (stereo not drawn)	95	17*	18	2	58*	90	90*	-1	61*	75*	16*	73*	15*
COc1ccccc1N1CCN(C(=O)c2c(-c3ccccc3Cl)noc2C)CC1	74	-11*	9	10	77	64	64*	0	100	101	98	98	102
CCOc1ncccc1C(=O)OCc1nnc(-c2ccccc2)o1	/	/	40	/	/	/	/	-1	100	100	100	99	118
O=c1cc(CSc2nnc(COc3ccccc3)n2-c2ccccc2)c2ccccc2[nH]1	-15*	28	14	-2	104	-76*	/	-2	100	91	99	96	91
COCC(O)CSc1c([N+](=O)[O-])nc(C)n1Cc1ccc(OC)c([N+](=O)[O-])c1 (stereo not drawn)	99	104	22	20	100	99	/	/	/	/	/	/	/
Cc1cc(C)cc(C(=O)OCC(=O)NCc2cccs2)c1	107	176*[activator]	10	5	125	110	110*	-1	96	93	95	96	97
CCOC(=O)NC1(C(F)(F)F)C(=O)NC(C)=C1C(=O)OC (stereo not drawn)	96	107	8	9	101	101	/	/	/	/	/	/	/
CCn1c(SCC(=O)N2CCCC(C)C2)nnc1-c1ccc(S(=O)(=O)N2CCN(C)CC2)cc1 (stereo not drawn)	/	/	40	/	/	/	/	0	99	97	96	98	100
CC/C(=N/O)c1cnnc(SC)n1	97	16*	6	7	84	95	95*	0	103	94	106	96	91
O=C(c1ccc(F)cc1)N1CCN2C(=O)c3ccccc3C12c1ccc(Cl)cc1 (stereo not drawn)	103	101	12	7	101	103	/	/	/	/	/	/	/
O=C(CN1C(=O)CC(c2ccccc2)=Nc2ccccc21)NCc1ccco1	1.6*	-0.5*	29	-2	4.7*	3.2*	/	-2	102	102	102	102	94
Cc1nn(-c2ccccc2)c(Cl)c1C(=O)N1CCN(c2ncnc3c2cnn3-c2ccccc2)CC1	85	90	11	21	92	87	/	/	/	/	/	/	/
CN(C)/C=C1\C=C2C(=O)c3ccccc3N2C1=O	?	224*[activator]	/	92*	137	242*[activator]	/	1	143*[activator]	355*[activator]	268*[activator]	271*[activator]	374*[activator]
Cc1nn(-c2ccccc2)c2nc(-c3cccs3)cc(C(=O)NN)c12	198*[activator]	102	11	82*	96	115	115*	-1	102	103	100	102	108
Cc1ccc(S(=O)(=O)Nc2ccc(N3CCN(C)CC3)nc2)cc1	101	104	16	9	99	102	/	/	/	/	/	/	/
O=C(CSc1nnnn1-c1ccccc1)Nc1ncc2c(n1)CC(c1ccco1)CC2=O (stereo not drawn)	39*	39	17	14	57*	35*	/	3	101	88	98	94	89
CCOC(=O)CCc1c(C(=O)OCC)[nH]c(CC)c1C(=O)OCc1ccccc1	?	95	/	8	99	96	/	/	/	/	/	/	/
O=C1C(=O)c2ccc(-c3ccccc3)cc2-c2ccccc21	112	259*[activator]	38	5	134	116	116*	-1	94	96	92	94	62
COc1ccc2c(c1OC)C(=O)N1N=C(c3ccccc3)CC21 (stereo not drawn)	110	115	35	7	111	115	/	/	/	/	/	/	/
CC1CCCC(NC(=O)COC(=O)c2sc3ccccc3c2Cl)C1C (stereo not drawn)	-6.9*	0.2*	11	-5	9.4*	4.5*	/	-1	99	96	100	100	98
COC(=O)c1cc(C(=O)Nc2ccc(C)cn2)cc([N+](=O)[O-])c1	/	/	17	/	/	/	/	1	101	75*	90	88	51
SMILES	RGS7-Gao	RGS16-Gao	GSH bead fluor	Avidin bead fluor	RGS8-Gao reg	RGS4-Gao reg	RGS4-Gao HTS	Avidin counter	RGS8-Gao single	RGS7-Gao single	RGS16-Gao conf	RGS4-Gao single	RGS19-Gao conf
COC(=O)C1=C(C)NC2=C(C(=O)CC(C)(C)C2)C1c1ccsc1 (stereo not drawn)	25*	18*	11	6	25*	28*	/	2	108	113	110	109	101
CC(N=c1ccccn1C(=O)Nc1cccc(C(F)(F)F)c1)c1ccco1 (stereo not drawn)	100	98	12	8	100	101	/	/	/	/	/	/	/
C[C@@H]1CCC[C@H](C)N1Cc1nc(Cc2ccccc2Cl)no1	99	103	9	9	99	100	/	/	/	/	/	/	/
O=C(CCCC(=O)N(CC(=O)NC1CCCC1)C1CCCC1)Nc1ccccn1	99	104	24	12	102	102	/	/	/	/	/	/	/
Cc1ccc(NC(=S)Nc2cc(C)on2)cc1	?	102	/	3	100	97	/	/	/	/	/	/	/
COc1ccc(N(CC(=O)NCc2cccs2)S(=O)(=O)c2c(C)n[nH]c2C)cc1	74	14*	16	6	58*	75	75*	/	/	/	/	/	/
